Among the data in PubChem BioAssay (NCI) are growth inhibition values, retold here.

Molecules are shown by their SMILES. About 79,000 compounds went through this panel and 15% of them were active in at least one assay; those are over-represented in the sample as a whole. Values without a mark were called inactive. Activity calls are given as the source filed them. Rule as the data show it: active = growth inhibition above about 70%; inactive = the rest.

A short description of assay [1]: NCI Yeast Anticancer Drug Screen. Data for the rad50 strain (AID 155).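 Also: 0% = growth of vehicle-only cultures of the same strain.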 Conditions: S. cerevisiae rad50 strain growth inhibition, active compounds read high. The gist of the method:
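Inhibition values express reduced yeast growth in compound-treated cultures relative to vehicle-treated controls.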

Assay [2] in a line: NCI Yeast Anticancer Drug Screen. Data for the mec2-1 strain (AID 157). Particulars: S. cerevisiae mec2-1 strain, active compounds read high. The gist of the method:
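Using mec2-1 yeast: add compound, measure growth, express inhibition versus vehicle-treated cultures.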

Assay [3] is described as follows: NCI Yeast Anticancer Drug Screen. Data for the sgs1 mgt1 strain (AID 161).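 Also: 0% = growth of cultures given vehicle only.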 Particulars: S. cerevisiae sgs1 mgt1 strain, active compounds read high. A digest of the protocol: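 Yeast cells carrying a defined DNA-repair defect were exposed to test compounds. Growth inhibition was measured relative to vehicle-treated controls.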
A short description of assay [4]: NCI Yeast Anticancer Drug Screen. Data for the cln2 rad14 strain (AID 165).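 Also: 0% = growth equal to vehicle treated cultures.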 Particulars: S. cerevisiae cln2 rad14 strain, active compounds read high. A digest of the protocol: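 Yeast strain cln2 rad14, bearing defects in cell cycle control and DNA repair, serves as the test system; values reflect growth inhibition compared with vehicle.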
Assay [5] is described as follows: NCI Yeast Anticancer Drug Screen. Data for the bub3 strain (AID 167). Conditions: S. cerevisiae bub3 mutant strain, active compounds read high. The gist of the method:
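Steps: expose the mutant yeast strain to compound; grow alongside vehicle-treated cultures; measure growth; express inhibition against the vehicle cultures.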

Assay [6] is described as follows: NCI Yeast Anticancer Drug Screen. Data for the mlh1 rad18 strain (AID 175). Particulars: S. cerevisiae mlh1 rad18 strain growth inhibition, active compounds read high. A digest of the protocol:
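Steps: expose repair-defective yeast to compound; measure growth; express inhibition against vehicle-treated controls.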

[7] abbreviates: at 5.0 µM (retest, dose inferred, filed as 0.5).
[8] abbreviates: at 50.0 µM (retest, dose inferred, filed as 5.0).

As to `Nc1nc(-c2ccccc2)nc(N)c1N=O`, the growth inhibition in assay [1] (setting [7]) is 50%; in assay [1] (setting [8]) it was 99% (active); in assay [1] (at 50.0 µM), 87.4% (active); in assay [2] (setting [7]), 63%; in assay [2] (setting [8]), 98% (active); in assay [2] (at 50.0 µM), 89.5% (active). Also, the growth inhibition in assay [3] (setting [7]) was 50%; in assay [3] (setting [8]) it was 99% (active); in assay [3] (at 50.0 µM), 91.5% (active); in assay [4] (setting [7]) it was 52%; in assay [4] (setting [8]), 100% (active); in assay [4] (at 50.0 µM), 77% (active). The growth inhibition is 82% (active) in assay [5] (setting [7]); 97% (active) in assay [5] (setting [8]); 89.2% (active) in assay [5] (at 50.0 µM); 49% in assay [6] (setting [7]); 67% in assay [6] (setting [8]); 88.5% (active) in assay [6] (at 50.0 µM).
Take `O=[n+]1c2ccccc2n([O-])c2cc(Cl)ccc21`: the growth inhibition in assay [1] (setting [7]) is 95% (active); in assay [1] (setting [8]) it was 99% (active); in assay [1] (at 50.0 µM) it was 98.7% (active); in assay [2] (setting [7]), 86% (active); in assay [2] (setting [8]) it was 100% (active); in assay [2] (at 50.0 µM) it was 99.4% (active). Moreover, the growth inhibition in assay [3] (setting [7]) is 77% (active); in assay [3] (setting [8]), 99% (active); in assay [3] (at 50.0 µM), 99.1% (active); in assay [4] (setting [7]), 48%; in assay [4] (setting [8]), 99% (active); in assay [4] (at 50.0 µM), 96.7% (active). The growth inhibition in assay [5] (setting [7]) was 95% (active); in assay [5] (setting [8]), 100% (active); in assay [5] (at 50.0 µM), 98.5% (active); in assay [6] (setting [7]), 94% (active); in assay [6] (setting [8]) it was 99% (active); in assay [6] (at 50.0 µM) it was 99.1% (active).
Take `Oc1ccc2ccccc2c1N=Nc1ccccn1`: the growth inhibition in assay [1] (setting [7]) is 35%; in assay [1] (setting [8]) it was 91% (active); in assay [1] (at 50.0 µM) it was 98.2% (active); in assay [2] (setting [7]) it was -4%; in assay [2] (setting [8]) it was 96% (active); in assay [2] (at 50.0 µM), 96.7% (active). In addition, the growth inhibition in assay [3] (setting [7]) was 19%; in assay [3] (setting [8]) it was 96% (active); in assay [3] (at 50.0 µM), 97.3% (active); in assay [4] (setting [7]), 10%; in assay [4] (setting [8]) it was 94% (active); in assay [4] (at 50.0 µM), 92.8% (active). Besides, the growth inhibition in assay [5] (setting [7]) was -26%; in assay [5] (setting [8]) it was 92% (active); in assay [5] (at 50.0 µM) it was 96.7% (active); in assay [6] (setting [7]), 27%; in assay [6] (setting [8]) it was 94% (active); in assay [6] (at 50.0 µM), 97.7% (active).
Turning to `CC1(C)CCCC2=C1C(=O)N(SC(Cl)(Cl)Cl)C2=O`, the growth inhibition in assay [1] (setting [7]) was 98% (active); in assay [1] (setting [8]), 99% (active); in assay [1] (at 50.0 µM) it was 90.3% (active); in assay [2] (setting [7]), 99% (active); in assay [2] (setting [8]) it was 99% (active); in assay [2] (at 50.0 µM), 93.1% (active). The growth inhibition in assay [3] (setting [7]) is 100% (active); in assay [3] (setting [8]) it was 99% (active); in assay [3] (at 50.0 µM), 90.5% (active); in assay [4] (setting [7]) it was 99% (active); in assay [4] (setting [8]), 99% (active); in assay [4] (at 50.0 µM), 91.3% (active). The growth inhibition in assay [5] (setting [7]) was 100% (active); in assay [5] (setting [8]), 99% (active); in assay [5] (at 50.0 µM) it was 89.9% (active); in assay [6] (setting [7]), 98% (active); in assay [6] (setting [8]), 99% (active); in assay [6] (at 50.0 µM), 90.1% (active).
